Compound activity from PubChem BioAssay.
L3MBTL1 block: inhibitors of human L3MBTL1 | Q9Y468 | AlphaScreen L3MBTL1–H3K9me1 peptide binding | 0.66% of 230,000 active | Potency, µM (highest dose often 57.1 µM), for the others: at the top dose activity, negative = inhibition, actives largely listed as inhibitors; also: % is scaled to controls: 0 for no effect and ±100 for the full control effect; nearly all actives have a fitted effect of over 60% in size
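AlphaScreen assay: L3MBTL1 (50 nM final) was preincubated 30 min at room temperature with biotinylated H3(1-15)K9me1 peptide (75 nM final), then 30 min with library compounds; streptavidin donor and nickel chelate acceptor beads (10 ug/mL final) added, 30 min dark.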
Sfp PPTase inh: inhibitors of Bacillus subtilis Sfp phosphopantetheinyl transferase. Biochemical Sfp PPTase activity, qHTS. Q9F4F7. Potency, µM, inactives show largest response in the series, negative = inhibition, actives largely listed as inhibitors. 3.5% of 310,000 active;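 also: the enzyme is Sfp with the accession as filed and its product quenches rhodamine fluorescence; 0% = enzyme reaction without inhibitor and -100% = no enzyme wells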
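With Hepes-Na pH 7.6 buffer containing 10 mM MgCl2, Sfp (15 nM) modified BHQ-2-YbbR (12.5 uM) using rhodamine-CoA (5 uM). Two reads 30 minutes apart at 525/598 nm yielded each well's rate.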
HP1b chromo inh: inhibitors of HP1-beta chromodomain binding to methylated histone tails. Potency, µM (titrated, usually from 114 µM), for the others: top-dose activity change, negative = inhibition, actives largely listed as inhibitors. AID 540317. 0.56% of 390,000 active. P83916. AlphaScreen HP1-beta / biotin-H3K9me3 peptide binding; also: nearly all actives have a fitted effect of over 70% in size
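Compound inhibition of the preformed complex between 50 nM HP1-beta and 50 nM biotinylated H3K9me3 peptide was read by AlphaScreen. Buffer was PBS pH 7.4 with 0.01% Tween-20. Incubations ran 30 min at room temperature, with 10 ug/mL donor/acceptor beads.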
JMJD2A Tudor: blocks the human JMJD2A Tudor domain. AID 504339. O75164. Potency, µM (series often up to 114 µM), without a hit: at the highest dose activity change, negative = inhibition, hits mostly inhibitors. AlphaScreen JMJD2A-Tudor / H3K4me3 peptide binding. 4.4% of 390,000 active; also: % is scaled to controls: 0 for no effect and ±100 for the full control effect; nearly all actives have a fitted effect of over 50% in size
Target sequence (O75164 whole entry, looked up, the tested form may be a part): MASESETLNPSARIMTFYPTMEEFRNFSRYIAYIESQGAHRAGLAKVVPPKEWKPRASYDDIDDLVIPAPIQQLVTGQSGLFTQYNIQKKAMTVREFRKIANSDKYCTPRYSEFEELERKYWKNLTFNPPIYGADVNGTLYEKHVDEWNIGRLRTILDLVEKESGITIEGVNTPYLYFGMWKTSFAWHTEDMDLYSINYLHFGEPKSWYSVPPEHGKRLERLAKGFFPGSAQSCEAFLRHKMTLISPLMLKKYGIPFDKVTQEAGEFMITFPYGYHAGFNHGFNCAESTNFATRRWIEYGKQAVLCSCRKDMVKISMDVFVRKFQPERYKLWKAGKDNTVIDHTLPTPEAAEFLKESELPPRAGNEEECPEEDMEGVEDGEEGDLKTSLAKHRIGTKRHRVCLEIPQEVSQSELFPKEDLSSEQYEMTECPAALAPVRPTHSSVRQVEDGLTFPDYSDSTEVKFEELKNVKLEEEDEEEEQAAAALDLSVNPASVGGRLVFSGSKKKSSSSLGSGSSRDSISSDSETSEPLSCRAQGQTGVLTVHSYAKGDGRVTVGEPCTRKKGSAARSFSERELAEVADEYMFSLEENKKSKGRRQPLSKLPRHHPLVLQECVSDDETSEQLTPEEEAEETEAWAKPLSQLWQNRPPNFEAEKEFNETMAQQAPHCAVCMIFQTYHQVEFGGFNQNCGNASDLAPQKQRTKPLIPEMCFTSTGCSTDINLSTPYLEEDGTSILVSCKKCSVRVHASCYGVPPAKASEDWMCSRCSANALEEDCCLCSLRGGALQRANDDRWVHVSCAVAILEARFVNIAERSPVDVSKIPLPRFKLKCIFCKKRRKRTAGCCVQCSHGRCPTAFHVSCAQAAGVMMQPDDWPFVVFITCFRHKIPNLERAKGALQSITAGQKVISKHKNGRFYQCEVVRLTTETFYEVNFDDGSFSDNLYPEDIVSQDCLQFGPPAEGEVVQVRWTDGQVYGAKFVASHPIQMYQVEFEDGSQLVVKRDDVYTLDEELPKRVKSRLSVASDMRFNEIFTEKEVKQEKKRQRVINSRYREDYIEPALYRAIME
G9a block: blocks human histone lysine methyltransferase G9a | Q96KQ7 | G9a H3K9 monomethylation, AlphaScreen, 2 h | Potency, µM (top dose mostly 102 µM), for the others: at the top dose activity, negative = inhibition, hits mostly inhibitors | 8.8% of 350,000 active | AID 504332; also: % is scaled to controls: 0 for no effect and ±100 for the full control effect; nearly all actives have a fitted effect of over 75% in size
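Using a bead-based AlphaScreen, monomethylated H3K9 product from 2 h room-temperature reactions (G9a 20 nM, peptide 500 nM, SAM 20 uM) was detected with 0.5 ug/mL rabbit anti-H3K9me1 antibody.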
BAZ2B inh: blocks human BAZ2B. Q9UIF8. AlphaScreen BAZ2B-H3K14Ac peptide displacement. Potency, µM (titrated, usually from 114 µM), inactives show at the highest dose activity change, negative = inhibition, most hits filed as inhibitors. 4.4% of 360,000 active; also: % is scaled to controls: 0 for no effect and ±100 for the full control effect; nearly all actives have a fitted effect of over 60% in size
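Complex of BAZ2B and biotin-H3K14Ac (50 nM apiece) forms over 30 min at RT, then faces library compounds up to 110 uM for another 30 min; AlphaScreen beads added, 20 min dark incubation, luminescence read.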
The depositor's hits bear a star; ? = inconclusive; · = no result given; [ ] = another dose, or the depositor's remark. Hits are enriched below; roughly 12% of the tested compounds scored in any of these assays. Calls follow the shape of the dose curve; as a rule, active = well fitted curve in the direction sought with a large enough effect; inconclusive = small, poorly fitted or top-dose-only effect, or another doubt; inactive = no such curve, though single readings can be large; an effect the other way counts as inactive or inconclusive. Potency is read from the fitted curve at half-maximal effect.

SMILES	L3MBTL1 block	Sfp PPTase inh	HP1b chromo inh	JMJD2A Tudor	G9a block	BAZ2B inh
O=C(CC(c1ccco1)C1CCCCC1=O)c1ccco1 (stereo unspecified)	-9.5%	-4.7%	26.1%	-25.7%	56.2µM*	?
CC(C)c1cc(-c2nc(-c3ccccc3)no2)n[nH]1	·	·	45.2%	3.2%	5.3%[59 µM]	3.7%
CC(OC(=O)c1ccncc1)C(=O)Nc1cc(S(=O)(=O)N2CCCCC2)ccc1Cl (stereo unspecified)	-10.4%	9.3%	9.3%	-9.8%	14.6%[59 µM]	-31.6%
C[n+]1cn(/N=C/c2ccccc2)c2ccccc21	10.0%	3.2%	17.4%	?	1.58µM*	9.6%
C#CCOCCOCCOCCNc1nc(N2CCN(C(=O)C([C@@H](C)CC)n3cc(C(N)CO)nn3)CC2)nc(N2CCN(C(=O)[C@H](CCC(=O)O)n3cc(C(N)[C@H](C)CC)nn3)CC2)n1 (stereo partly specified)	·	-10.0%	·	·	?	35.5µM*
CCOc1ccc(CNC(=O)C2CCN(C(=O)c3sccc3-n3cccc3)CC2)cc1	·	·	20.4%	-24.7%	5.4%[59 µM]	-24.1%
CC1C(=O)NN=C1c1ccc([N+](=O)[O-])cc1 (stereo unspecified)	·	·	17.2%	-16.0%	·	·
COc1cccc(CN2CCN(C(=O)c3ccco3)CC2)c1OC	·	·	44.7µM*	5.62µM*	·	·
Brc1ccc(CN2CCc3nc(N4CCN(c5ncccn5)CC4)ncc3C2)cc1	·	·	-31.7%	44.7µM*	?	50.1µM*
CC1(C)CC(=O)C=C(NCCc2c[nH]c3ccccc23)C1	-6.6%	9.7%	12.3%	2.4%	2.7%	-14.4%
CCCCN(C)CCNC(=O)C1CCN(S(=O)(=O)c2cccc3nsnc23)CC1	·	4.5%	29.8%[57 µM]	-13.2%	26.3%	-21.4%
Cc1occc1C(=O)Nc1ccccc1C#N	·	-1.2%	36.4%	-10.3%	·	0.7%
O=S(=O)(/N=C(\Sc1ccccc1)c1ccccc1)c1ccc(Cl)cc1	7.6%	35.5µM*	101.6%	7.7%	?	12.0%
COc1ccc(S(=O)(=O)NCc2cccnc2)c2ccccc12	·	11.0%	17.3%	-7.1%	9.9%[59 µM]	8.1%
Cc1nc2ccccc2c(=O)n1NC(=O)c1ccc(Cl)c(Cl)c1	·	9.5%	32.5%	-11.4%	-1.3%	3.4%
CCC1CN(C(=O)N2CCC(C(=O)NCc3ccc(OC)cc3OC)CC2)c2cc(C)ccc2O1 (stereo unspecified)	·	·	16.9%	-34.2%	-46.5%[59 µM]	-29.9%
Cc1ccc(SCc2cc(=O)c3c(=O)n(-c4ccccc4)[nH]c3[nH]2)cc1	-90.1%	70.8µM*	?	?	17.8µM*	28.2µM*
Nc1c2ccccc2nc2ccccc12	3.9%	0.7%	84.4%	1.4%	?	3.4%
NC(CSCc1ccccc1Cl)C(=O)O (stereo unspecified)	-2.6%	?	41.7%	-5.7%	35.5µM*	?
COc1cc(-c2cc(C(=O)Nc3ccc(S(N)(=O)=O)cc3)c3ccccc3n2)cc(OC)c1OC	·	15.3%	21.7%	-21.2%	-47.1%	16.4%
COCCNC(=S)NNc1ccc(Cl)c(C(=O)O)c1	-21.4%	3.98µM*	-16.9%	-7.4%[11.4 µM]	17.8µM*	?
Cc1ccc(-n2c(-c3ccc(Cl)cc3Cl)n[nH]c2=S)cc1	0.1%	-5.4%	1.0%	-42.2%	·	0.1%
Fc1ccc(-n2c(-c3ccc4ccccc4n3)n[nH]c2=S)cc1	3.1%	22.7%	21.3%	-31.5%	0.5%	-9.1%
COCCNc1ccnc(-c2ccccc2CN(C)C)n1	·	6.1%	·	·	·	·
CCN(CC(=O)Nc1ccccc1OC)C(=O)c1cc(-c2ccccc2)nn1-c1ccccc1	-0.9%	·	13.2%	?	?	1.6%
CC1=CS(=O)(=O)CC1Sc1nc(C)n[nH]1 (stereo unspecified)	?	18.3%	30.9%	-8.5%	50.1µM*	?
O=C(c1ccccc1)c1ccc(OCCCN2CCCC2)cc1	-13.1%	-37.3%	?	10µM*	2.51µM*	?
CCN(CC)S(=O)(=O)c1cc(NC(=O)C2CCN(c3ncnc4sc(C)c(C)c34)CC2)ccc1Cl	-4.0%	·	34.3%	-24.1%	44.7µM*	-17.1%
